Hit rate of the full screen: of about 4,100 compounds, about 1,600 (39%) were called active. Inconclusive results (about 25%) are left out. Calls come from the whole dose curve; as a rule, active = well fitted inhibition curve with a large enough effect; inconclusive = small, poorly fitted or top-dose-only effect; inactive = no such curve, though single readings can be large or run the other way. The list shows a part of the results.
test: qHTS Validation assay for Inhibitors of Plasmodium falciparum Dd2 growth in vitro; note: nearly all actives have a fitted effect of over 70% in size; details: P. falciparum Dd2 in RBCs, SYBR Green growth, 72 h; series mostly up to 28.7 µM; activity change, negative = inhibition: at the top concentration
In short: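 P. falciparum Dd2-infected red blood cells (2.5% hematocrit, 0.3% parasitemia) grown 72 h at 37 °C under 5% O2 with compounds in a titration, 29 uM to 0.5 nM final. Growth read as SYBR Green-1 fluorescence after ~16 h lysis; artesunate 300 nM as positive control.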
% is set by controls: 0 for no effect and ±100 for the full control effect; potency is the fitted concentration of half-maximal effect.

Activity change, negative = inhibition, inactive:
Cc1ccc(NC(=O)C2CCN(S(=O)(=O)c3ccc4[nH]c(=O)ccc4c3)CC2)cc1C 30.7%, COc1ccc(CNc2ncnc3c2cnn3-c2ccc(C)c(C)c2)cc1 38.6%, O=C(c1ccc(F)c(Cl)c1)N1CCC[C@H]1c1nc(-c2ccccc2)no1 11.4%, O=C1Nc2ccccc2CC12CCCCN2Cc1ccc(C(F)(F)F)cc1 (configuration not stated) 10.3%, CC(C)c1noc(-c2cccn3c(CNC(=O)c4ccc(F)cc4Cl)nnc23)n1 -11.9%, CCN1c2cc(C(=O)Nc3cc(C)cc(C)c3)ccc2C(=O)N2CCCC21 (configuration not stated) -17.1%, COc1ccc([S+](=O)([O-])N2CCC(N3Cc4cccn4C3=O)CC2)cc1 34.9%, CCc1ccccc1CN1CCC(CO)(CN2CCCC2)CC1 0.298%, Cc1sc2ncnc(NCC3(N4CCOCC4)CCCCC3)c2c1C -18.8%, O=C1CC2CCCC(C1)N2C(=O)c1ccc(C(F)(F)F)cc1 35.6% [at 43.1 µM], O=C(NCc1ccco1)c1ccc2c(c1)N(Cc1ccc(F)cc1)C(=O)c1ccccc1S2(=O)=O -17.7%, O=C(CC[C@@H]1CNC(=O)[C@@H]2C[C@H](NC(=O)Nc3cccc(Cl)c3)CN12)NCc1cccnc1 18.7%, O=C(CCC1CCCN(C(CO)CO)C1)N1CCN(Cc2ccccc2)CC1 (configuration not stated) 32%, N[C@@H]1CN(c2ncccn2)C[C@H]1CO 0%, CC[C@@H](NC(C)=O)C(=O)N1CCOc2c(cc(-c3cccs3)cc2OC)C1 59.3%, CCNc1nc2c(c(=O)n(C)c(=O)n2C)n1Cc1ccc(F)cc1 -8.15%, COc1ncc(-c2cc3c(nc2OC)nc(CC2CC2)n3C)cn1 -9.43% [at 43.1 µM], CCC1Oc2ccc(NC(=O)COC)cc2CN(Cc2ccc(F)cc2)C1=O (configuration not stated) -29.7%, CCc1noc(-c2ccn3c(CNC(=O)Cc4cccc(F)c4)nnc3c2)n1 -18.4%, O=C(c1ccc2nc[nH]c2c1)N1CCCC2(C1)Nc1cccnc1NC2=NC1CCCC1 (configuration not stated) 0%, CN(CCn1cc(-c2nccn2C)nn1)S(C)(=O)=O 39.1%, Cc1cc2nn(-c3ccc(F)cc3)nc2cc1N 2.12%, CN(C)c1ccc(C(=O)NCc2nnc3cc(-c4nc(C5CC5)no4)ccn23)cc1 8.1%, Cc1ccc(C(=O)N2CCCN(c3cc(-c4ccc(Br)cc4)[nH]n3)CC2)cn1 -1.03%, COc1ccc(C(=O)N2CCC(Cc3nc(-c4cccnc4)n[nH]3)C2)cc1F (configuration not stated) 18.9%, CN(CC1CCOCC1)C(=O)c1cccc(Cl)c1 17.8%, CCc1nnc([C@@H]2CC(F)(F)CN2Cc2cccn2C)o1 -14.9%, CNC(=O)N1CCc2c(sc3ncnc(N(C)C)c23)C1 3.51%, COCCNC(=O)[C@H]1C[C@H](Oc2ccccc2)CN1C(=O)c1ccccc1OC 14.8%, CC(=O)c1cccc(N(C(=O)Cn2nnc3ccccc32)C(C(=O)NCc2ccccc2)c2ccc(F)cc2)c1 (configuration not stated) 25.6%, CC(=O)N1CCN([C@H]2[C@@H]3OC[C@@H](O3)[C@@H](NC(=O)Nc3ccc(F)cc3)[C@@H]2O)CC1 41.4% [at 43.1 µM], CCNC(=O)N1CCCCCC1CN1CCc2ccccc2C1 (configuration not stated) -9.47%, O=C(c1ccsc1)N1CC(n2cc(-c3ccccc3)nn2)C1 16.2%, CN(C)c1ncc([N+](=O)[O-])cc1C(F)(F)F 19.7%, COc1ccccc1S(=O)(=O)Cc1ccc(C(=O)NCc2cccs2)o1 5.1%, CCc1cccc(C)c1Nc1c(-c2cccc(O)c2)nc2sccn12 0.531%, CCOc1ccccc1NC(=O)N1CCC([C@@H]2[C@H](OC)C(=O)N2C(C)C)CC1 20.9%, Cc1csc2nc(COc3ccc(NC(=O)c4ccccc4F)cc3)cc(=O)n12 26.8%, CCc1noc(-c2cccn3c(CNC(=O)c4ccccc4F)nnc23)n1 0%, COc1ccc(-c2cc(C(=O)O)n(Cc3ccccc3)n2)cc1 16.6%, Cc1cc(C(=O)Nc2cc(C)n(Cc3ccc(Cl)cc3)n2)no1 -24.4%, Cc1ccsc1C(=O)NCc1nnc2ccc(-c3ccc(Cl)cc3)nn12 7.85%, CCCc1noc(-c2ccn3c(CNC(=O)c4cccc(N(C)C)c4)nnc3c2)n1 -28.6%, CC(=O)N1Cc2ccccc2CC2(CCN(Cc3ccccn3)CC2)C1 17.5%, CCn1cc(C(=O)N2CCN(c3cc(Cl)ccc3C)CC2)c(=O)c2cc(S(=O)(=O)N3CCCCC3)ccc21 35.7%, COc1ccc(CNC(=O)C[C@@H]2CCNC[C@@H]2Cc2cc(-c3ccccc3)on2)cc1OC 9.35%, CN1CCN(c2ccc(-c3cccc(N)c3)nn2)CC1 -6.65%, O=C(c1cn[nH]c1)N1CCC(c2nc(CCOCC3CC3)no2)C1 (configuration not stated) 12.7%, Cc1cccc(NC(=O)CCN2CCN(c3ccccc3F)CC2)c1 18.2%

Potency, active:
COc1cc(C)cc(CN2CCC(Cc3ccccc3)CC2)c1O 0.75 µM, COc1ccc(N2CCN(c3cc(C4CC(N)C4)nc(N)n3)CC2(C)C)cc1 (configuration not stated) 2.99 µM, Cc1nn(-c2ccccc2)c(C)c1/C=N/Nc1nc2ccccc2[nH]1 1.5 µM, CCC(=O)C1=C(c2cccc([N+](=O)[O-])c2)N(C(=O)CC)n2c(nnc2C2CCCCC2)S1 1.88 µM, CCN(CC)S(=O)(=O)c1ccc(N2CCCCC2)c(NC(=O)C2=COCCO2)c1 6.68 µM, COc1ccc(CC(=O)NCc2cc(C)cc3c(C)c(C)[nH]c23)c(OC)c1 8.41 µM, Oc1ccc(-c2nc(C3CC3)nc3c2CCN(CC2CCCCC2)CC3)cc1 4.73 µM, N=c1ccn(Cc2ccc(Cl)cc2Cl)cc1 8.41 µM, COc1ccccc1C1c2[nH]c3ccccc3c2C[C@H]2C(=O)N(C3CCN(Cc4ccccc4)CC3)CC(=O)N12 (some centres not stated) 2.11 µM, O=C(C1=C[C@H](c2csc3ccccc23)C[C@H](OCCCCO)O1)N1CCN(Cc2ccc3c(c2)OCO3)CC1 13.3 µM, CC(Oc1ccccc1)C(=O)Nc1nc(-c2ccccn2)cs1 (configuration not stated) 8.41 µM, O=c1[nH]c(N2CCOCC2)nc2c1CCN(Cc1cc(Br)ccc1F)CC2 5.31 µM, Cc1cccc(-c2cc(C3CCN(S(=O)(=O)c4cccc(C#N)c4)CC3)[nH]n2)c1 15 µM, CC(C)C(=O)NC(c1ccc([N+](=O)[O-])cc1)c1c(O)ccc2ccccc12 (configuration not stated) 13.3 µM, COc1ccc([C@@]2(C(C)C)ON(c3ccccc3C(F)(F)F)C2=O)cc1 4.22 µM, CNc1cc(C)nc(-n2nc(C)cc2C)n1 8.41 µM, CSc1nnc(-c2cc3ccccc3cc2O)n1C 7.5 µM, O=C(N/N=C/c1ccc(OCc2ccccc2)cc1)c1ccco1 13.3 µM, N#Cc1ccc(CN2CC[C@@H]3C(=O)NCCCCCCN(Cc4ccncc4)[C@@H]3C2)cc1 10.6 µM, Cc1cc(C)cc(Nc2cc(C)nc3nc(C)nn23)c1 5.31 µM, CC(C)C(=O)Nc1oc(-c2ccccc2)cc1C#N 6.68 µM, O=c1c(-c2ccc(Br)cc2)coc2c(CN3CCCCC3)c(O)ccc12 2.11 µM, CCOc1ccc(NS(=O)(=O)c2csc(C(N)=O)c2)cc1 7.5 µM, COc1ccc(-c2noc(-c3cccn3CC(=O)Nc3ccccc3)n2)cc1F 2.37 µM, Cc1cc(N2CCN(C3CCCCC3)CC2)nc2cccc(O)c12 5.31 µM, COc1ccc(C(O)(CCC(C)C)C(CN2CCOCC2)c2ccc(Cl)cc2)cc1 (configuration not stated) 6.68 µM, CC(=O)Nc1cccc(OCc2nnc(C(=O)N3CCC[C@@H]3C(c3ccccc3)c3ccccc3)n2-c2ccccc2)c1 10.6 µM, Cc1ccc(C)c(NC(=O)CN(C)C(=O)c2ccc(-c3cccc(C(F)(F)F)c3)o2)c1 2.11 µM, Nc1nonc1-n1nnc(C(=O)N/N=C/c2ccc(Cl)cc2)c1-c1ccc2c(c1)OCO2 0.376 µM, Cc1nn2c(c1-c1ccccc1-c1ccccc1)N(CCC(C)C)CCC2 0.243 µM, CC(=O)Oc1ccc2ccccc2c1C(NC(=O)C(C)C)c1cccc([N+](=O)[O-])c1 (configuration not stated) 16.8 µM, O=C1NC(=O)/C(=C\c2ccc(N3CCOCC3)o2)N1 9.44 µM, Cc1ccc(-c2[nH]n3c(=O)c4c(nc3c2C)CCCC4)cc1 2.99 µM, CN(C)C[C@@H]1CN(C)C[C@H]1NS(=O)(=O)c1ccc(Br)cc1 13.3 µM, CCCCN(C(=O)c1ccco1)c1nnc(-c2cc(OC)c(OC)c(OC)c2)s1 2.99 µM, Cc1nc(N2CCC(C)CC2)c2c(C)c(C(=O)Nc3ccc(C(F)(F)F)cc3)sc2n1 7.5 µM, COc1cccc(NC(=O)c2ccc(-c3nnc4ccc(NC(=O)C5CCC5)cn34)cc2)c1 3.76 µM, CC(C(=O)N1CCCC1)N1CCN(S(=O)(=O)c2ccc(C(C)(C)C)cc2)CC1 (configuration not stated) 3.35 µM, O=C(c1nc(-c2cccc(C(F)(F)F)c2)c2cnccn12)N1CCCC1 10.6 µM, COc1cc2nc(NCCc3cccc(C)c3)n3nc(-c4ccccc4)nc3c2cc1OC 0.842 µM, Cc1cc(Nc2ccc(C)c(C)c2)n2nc(C)nc2n1 4.73 µM, N#Cc1nc(Nc2cc(F)cc(F)c2)c2ncn(CC(F)F)c2n1 4.73 µM, CC(C)[C@@H]1CN(S(=O)(=O)c2ccc(Cl)cc2Cl)C[C@H]1N(C)C 6.68 µM, CCCN(CCC)CCNC(=O)c1cc2c(-c3ccc(Cl)cc3)nn(C)c2s1 0.596 µM, Cc1ccc(-n2c(C)cc(C(=O)OCC(=O)N(C)C3CCS(=O)(=O)C3)c2C)cc1 (configuration not stated) 4.73 µM, O=C(Nc1ccccc1O)c1ccc(NC(=O)C2CC2)cc1 4.73 µM, O=c1[nH]c(N2CCOCC2)nc2c1CCN(Cc1cc(F)c(F)cc1F)CC2 15 µM, c1ccc(CNc2nc(-c3ccccn3)nc3ccccc23)cc1 5.31 µM

— PubChem BioAssay AID1347416 (National Center for Advancing Translational Sciences (NCATS), 2020)
